In the OligoGym collection:

target: ZNF214; assay: pooled miR-30 sensor sort-seq; sequence = guide strand; details: shRNA
Further: reference of the scale not given here.

Sequence | sensor-assay potency score (higher = more potent)
TGAGCTGTGACTAAAGTCCTTT | -0.611
TCTGATGAAAGTGAACTCCGGA | 0.913
TAGAACTGTGACTAAAACCCTT | -0.352
TTTTATAGAATTTCTCTTCTGT | 1.04
TTGGATGTCTATACAAGTCTGA | 0.602
TCTTTGATGAGTGTGAAGCTTT | -0.426
TTATAGAATTTCTCTTCTGTGT | -0.222
TAAACTTTGATTAAAGCTGTTA | -0.478
TATACAAGTCTGATCTCTGAGA | -0.855
TCTTGTGGAAAACACACCGTGA | -0.342
TCTACTGACATGACATTTGTGT | 0.423
TTAACCATTCCTGACACTGGGA | -0.384

target: ZNF219; assay: as above; details: shRNA

Sequence | sensor-assay potency score (higher = more potent)
TAGAGTTGAAGCGGAAGCGCTT | -0.695
TCCAACTCCAGCAACAGGCGTG | -0.967
TTTATTGGGGACACGACTCTGC | 0.537
